This assay in a line: HT29 colon tumor cell growth inhibition, primary screen, imaging, high content imaging, 48 h, CellTiter-Glo (AID 771).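 As to condensed nuclei: condensed means Hoechst nuclear area under control median minus 1.5 SD.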 The note with it: HCS imaging cell count, at 10 µM, stronger effect = higher value; for condensed nuclei: measured here: percent cells with condensed nuclei.
Setting [1] is: measured here: ATP CellTiter-Glo viability inhibition.

This passage reports growth inhibition and condensed nuclei results from PubChem BioAssay AID771 (SRMLSC, 2007).

Several values for one entry are separate records, joined by “and”; a condition that tells them apart may be missing. Identical values can stand only once. In all, about 3,300 compounds went through this assay and about 55 (2%) were called active.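 The calls were made as follows: active = growth inhibition above 90%, meaning viable cell count by imaging cut by more than 90% versus vehicle controls; inactive = growth inhibition below 90%.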 What follows is part of a selection rich in actives, with near analogues and random picks from the rest. Where a structure was tested more than once in an assay, its records may differ in their call.

Consider `CCCc1[nH]nc2c1C(c1cccc(OC)c1)C(C#N)=C(N)O2` (stereo not drawn), for which the growth inhibition was 55.3% (inactive) and the condensed nuclei stood at 16.6%. Under setting [1], the growth inhibition was 9.76%.
The corresponding values for `Fc1ccc2[nH]c3c(N4CCN(C5CCCCC5)CC4)ncnc3c2c1` are 94% (active), 10.8% and 85.4%.
For `CCCCCCc1cc2cc(-c3nnc(-c4ccccc4O)o3)c(=O)oc2cc1O` the same measures were 4.58% (inactive), 3.18% and 3.73%.
`Fc1ccc(-c2cnc[nH]2)cc1`: the growth inhibition is 7.2% (inactive) and the condensed nuclei is 1.71%. Also, the growth inhibition under setting [1] is -20.5%.
For `CC(NC(=O)c1ccc(=O)oc1)c1ccccc1` (stereo not drawn) the same measures were 53.4% (inactive), 5.45% and -2.53%.
For `Fc1ccc2[nH]c3c(N4CCN(c5ccccc5)CC4)ncnc3c2c1` the same measures were 81.6% (inactive), 29.2% and 84.2%.
The corresponding values for `CN(C)CC(O)COc1cccc(OCC(O)CN(C)C)c1` (stereo not drawn) are 26.5% (inactive), 1.99% and -7%.
For `CNCCC(Oc1ccc(C(F)(F)F)cc1)c1ccccc1` (stereo not drawn), the growth inhibition is 98.6% (active) and the condensed nuclei was determined as 23.4%.
The corresponding values for `CCN(CC)C(=O)c1ccc(O)c(OC)c1` are -10.4% (inactive) and 2.13%.
Regarding `OC(CCN1CCCC1)(c1ccccc1)C1CCCCC1` (stereo not drawn), the growth inhibition is 57.7% (inactive) and the condensed nuclei was determined as 7.95%.
Take `CC(COc1ccccc1)NC(C)C(O)c1ccc(O)cc1` (stereo not drawn): the growth inhibition is 22.6% (inactive) and the condensed nuclei is 2.89%.
For the compound `COc1cc(/C=C/C(=O)CC(=O)/C=C/c2ccc(O)c(OC)c2)ccc1O`, the growth inhibition was 95.8% (active) and the condensed nuclei came out at 35.4%.
Consider `COCc1cc(=O)[nH]c(Nc2nc3ccc(C)cc3o2)n1`, for which the growth inhibition is 93% (active) and the condensed nuclei came out at 0%. Also, the growth inhibition under setting [1] amounted to 69.7%.
For `CCCOC(=O)CSC1=C(C#N)C(c2ccc3c(c2)OCO3)CC(=O)N1` (stereo not drawn) the same measures were 75.6% (inactive), 7.29% and 56.6%.
The corresponding values for `Cc1cc(C)nc(NC2=NCC(=O)N2c2cccc(Cl)c2)n1` are 27.2% (inactive), 3.28% and -9.73%.
As for `CN(C)CCC=C1c2ccccc2CCc2ccccc21`, the growth inhibition was 28.2% (inactive) and the condensed nuclei is 6.45%.
As for `CCCCOc1cc(C(=O)NCCN(CC)CC)c2ccccc2n1`, the growth inhibition is 2.54% (inactive) and 97.2% (active); the condensed nuclei is 0.87% and 22.7%.
For `C=CCOC(=O)C1=C(C)NC(SCC(=O)N(CC)CC)=C(C#N)C1c1ccccc1` (stereo not drawn), the growth inhibition is 54.1% (inactive) and the condensed nuclei stood at 4.29%. In addition, the growth inhibition under setting [1] was 3.16%.
With `COc1cccc(N2CCN(c3ncnc4c3[nH]c3ccccc34)CC2C)c1` (stereo not drawn), the growth inhibition was 89.8% (inactive) and the condensed nuclei was 5.36%. Further, under setting [1], the growth inhibition was 62.2%.
The corresponding values for `C=CCNc1nc(N2CCCCC2)c(C#N)c2c1CN(Cc1ccccc1)CC2` are 71.7% (inactive), 2.73% and 37%.
For `OCCN1CCN(CCCN2c3ccccc3Sc3ccc(C(F)(F)F)cc32)CC1`, the growth inhibition was 99.7% (active) and the condensed nuclei came out at 57%.
Regarding `CN(C)CCCN1c2ccccc2Sc2ccc(C(F)(F)F)cc21`, the growth inhibition is 93.8% (active) and the condensed nuclei came to 30.8%.
Take `COc1cc(-c2nn3c(-c4cccnc4)nnc3s2)cc(OC)c1OC`: the growth inhibition is -10.1% (inactive) and the condensed nuclei is 3%. For the same compound, the growth inhibition under setting [1] came to -33.4%.
The corresponding values for `CCCCCCn1cc(C(=O)O)c(=O)c2ccccc21` are -27.6% (inactive), 2.69% and 1.82%.
The corresponding values for `O=C(O)CC(C(=O)N(c1ccccc1)c1ccccc1)N1CCOCC1` (stereo not drawn) are -4.04% (inactive), 1.81% and -10.5%.
For `Clc1ccc(-n2ncc3c(NCc4ccco4)ncnc32)cc1` the same measures were 92.3% (active), 19.6% and 76.5%.
With `CCN1CCc2c(C#N)c(N3CCCCC3)nc(NCc3ccccc3)c2C1`, the growth inhibition is -17.2% (inactive) and the condensed nuclei came out at 3.42%. The growth inhibition under setting [1] was 20.2%.
Regarding `CC(CN1c2ccccc2Sc2ccccc21)N(C)C` (stereo not drawn), the growth inhibition is 65.5% (inactive) and the condensed nuclei amounted to 6.11%.
With `COC(=O)Nc1nc2ccc(Sc3ccccc3)cc2[nH]1`, the growth inhibition was 90.4% (active) and the condensed nuclei is 42%.
For `NC(Cc1ccc(Oc2ccc(O)cc2)cc1)C(=O)O` (stereo not drawn) the same measures were -13.8% (inactive) and 5.21%.
On to `COc1ccc(OC)c(C(O)c2coc3ccc(O)c(CN4CCOCC4)c23)c1` (stereo not drawn), for which the growth inhibition is -2.41% (inactive) and the condensed nuclei was 4.2%. The growth inhibition under setting [1] was -6.82%.
The corresponding values for `CCn1cc(C(=O)NCCCN(C)C)c(=O)c2cc(F)c(N3CCN(C)CC3)cc21` are 23.8% (inactive), 4.97% and -23.1%.
Turning to `N#Cc1ccc(-c2ccc(OCC(O)Cn3nnc4ccccc43)cc2)cc1` (stereo not drawn), the growth inhibition is 10.4% (inactive) and the condensed nuclei was determined as 1.87%. Further, the growth inhibition under setting [1] was -1.94%.
For the compound `CNCCC=C1c2ccccc2CCc2ccccc21`, the growth inhibition is 97.6% (active) and the condensed nuclei was found to be 32.9%.
`CNCCCC1c2ccccc2C=Cc2ccccc21`: the growth inhibition is 98% (active) and the condensed nuclei stood at 25%.
Take `COCc1cc(=O)[nH]c(Nc2nc3ccccc3o2)n1`: the growth inhibition was 89.2% (inactive) and the condensed nuclei was determined as 2.5%. For the same compound, under setting [1], the growth inhibition was 76.3%.
Regarding `COc1ccc([C@@H]2Sc3ccccc3N(CCN(C)C)C(=O)[C@@H]2OC(C)=O)cc1`, the growth inhibition is -4.52% (inactive) and the condensed nuclei was determined as 2.39%.
On to `CCCCCNC(=O)c1c(N)n(/N=C/c2ccco2)c2nc3ccccc3nc12`, for which the growth inhibition is 44.5% (inactive) and the condensed nuclei is 0.77%. Further, under setting [1], the growth inhibition is 5.72%.
As to `CCCc1nnc(NC(=O)c2c(O)c3c([nH]c2=O)CCCC3)s1`, the growth inhibition is -9.28% (inactive) and the condensed nuclei was 7.28%. Under setting [1], the growth inhibition is -32.6%.
For `CCn1nnc(C(=O)O)c1C(=O)O`, the growth inhibition is -4.1% (inactive) and the condensed nuclei turned out to be 2.3%. Besides, the growth inhibition under setting [1] was -5.53%.
In the case of `CN(C)CCCN1c2ccccc2Sc2ccccc21`, the growth inhibition was 40.7% (inactive) and the condensed nuclei turned out to be 5.02%.
Turning to `COc1cccc(C2/C(=C(/O)c3cnn(-c4ccccc4)c3C)C(=O)C(=O)N2CCN(C)C)c1` (stereo not drawn), the growth inhibition was 51.1% (inactive) and the condensed nuclei was determined as 1.69%. Also, the growth inhibition under setting [1] was -8.25%.
The corresponding values for `O=C(O)c1ccc(C2CCCCC2)cn1` are -17.2% (inactive), 0.69% and -12.9%.
